Measured values from PubChem BioAssay (Tox21).
Results filed as inconclusive are left out. Where a call stands in place of a potency, no number is given. Unmarked numbers belong to inactive results. Calls of active or inactive are those of the source. Unless noted, the call rests on the fitted dose curve; in most records, active means well fitted curve in the direction sought with a large enough effect in the repeat runs; inconclusive means weak or mixed curves; inactive means no such curve, though single readings can be large; an effect the other way counts as inactive or inconclusive.

Columns and labels:
[1] = target: Retinoic acid receptor RXR-alpha (Homo sapiens) (UniProt P19793); assay: qHTS assay to identify small molecule agonists of the RXR signaling pathway (AID 1159527; calls by dose curve; further: nearly all actives have a fitted effect of over 35% in size; further: potency means the concentration at half of the fitted maximal effect); conditions: HEK293T RXRa-UAS-bla, beta-lactamase ratio, 16 h; series mostly up to 76.8 µM
Outline: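 GeneBLAzer RXR-alpha-UAS-bla HEK 293T cells in 2% charcoal-stripped FBS medium were exposed to compounds for 16 hr at 37 C in agonist mode. Beta-lactamase reporter read as 460/530 nm FRET ratio after 2 hr substrate loading.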

[2] = qHTS assay to identify small molecule agonists of the RXR signaling pathway - cell viability counter screen (AID 1159529); conditions: RXR-alpha-bla HEK293T viability, CellTiter-Glo, 16 h; series mostly up to 76.8 µM; further: nearly all actives have a fitted effect of over 50% in size
Outline: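 RXR-alpha-UAS-bla HEK 293T cells in medium with 2% charcoal-stripped FBS were pre-incubated 5 hr, then compound-treated 16 hr at 37 C. Viability was read by CellTiter-Glo luminescence in the same wells as the beta-lactamase assay, with tetraoctyl ammonium bromide as positive control.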

[3] = qHTS assay to identify small molecule antagonists of the retinoid acid receptor (RAR) signaling pathway - cell viability counter screen (AID 1159551); conditions: C3RL4 cells viability, ATP luminescence (CellTiter-Glo), 6 h; series mostly up to 92.4 µM; further: nearly all actives have a fitted effect of over 35% in size
Outline: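 ATP-based viability, C3RL4 cells, 6 h at 37 C with 1 uM final retinol co-added after compound; luminescence read 30 min post CellTiter-Glo, RT.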

Sequence of Retinoic acid receptor RXR-alpha (Homo sapiens) (P19793 whole entry, looked up): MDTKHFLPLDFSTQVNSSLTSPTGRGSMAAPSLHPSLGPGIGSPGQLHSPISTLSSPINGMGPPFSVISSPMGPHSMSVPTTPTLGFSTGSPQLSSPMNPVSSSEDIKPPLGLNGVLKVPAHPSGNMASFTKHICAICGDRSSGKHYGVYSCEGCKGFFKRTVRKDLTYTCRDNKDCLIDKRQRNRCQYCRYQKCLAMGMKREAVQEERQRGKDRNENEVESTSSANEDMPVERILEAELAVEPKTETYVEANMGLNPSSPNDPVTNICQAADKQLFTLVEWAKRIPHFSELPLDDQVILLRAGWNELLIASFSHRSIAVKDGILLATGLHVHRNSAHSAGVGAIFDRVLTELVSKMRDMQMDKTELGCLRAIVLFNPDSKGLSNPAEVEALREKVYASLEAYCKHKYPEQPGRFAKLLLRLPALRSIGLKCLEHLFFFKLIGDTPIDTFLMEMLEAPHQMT

Compound: CC1(C)SC(C)(C)SC(C)(C)S1
- Potency [1]: inactive
- Potency [2]: inactive

Compound: CCCCCCC(CCCCCCCCCCC(=O)OCC(COC(C)=O)OC(C)=O)OC(C)=O (configuration not stated)
- Potency [1]: inactive
- Potency [2]: inactive

Compound: CC(C)[N+](C)(C)CC(O)COc1cccc2ccccc12 (configuration not stated)
- Potency [1]: inactive
- Potency [2]: inactive
- outcome [3]: inactive

Compound: Cc1ccc(N)cc1[N+](=O)[O-]
- Potency [1]: inactive
- Potency [2]: inactive

Compound: CC1=CC(C)C(C=O)C(C)C1 (configuration not stated)
- Potency [1]: inactive
- Potency [2]: inactive
- outcome [3]: inactive

Compound: CO
- Potency [1]: inactive

Compound: CC(C)N1C(=O)c2ccccc2C1=O
- Potency [1]: inactive
- Potency [2]: inactive
- outcome [3]: inactive

Compound: NCCNC(=O)c1ccc(Cl)cn1
- Potency [1]: inactive

Compound: CC(=O)N[C@@H](CCC(N)=O)C(=O)O
- Potency [1]: inactive
- Potency [2]: inactive

Compound: CC(O)CN(CCCN(C)C)CCCN(C)C (configuration not stated)
- Potency [1]: inactive
- Potency [2]: inactive
- outcome [3]: inactive

Compound: C=CC(=O)OCCCCCC
- Potency [1]: inactive

Compound: CC(C)(C)OC(=O)N1C[C@@H](F)C[C@H]1C(=O)O
- Potency [1]: inactive
- Potency [2]: inactive
- outcome [3]: inactive

Compound: C1CCCCCCCCCCC1
- activation [1]: 0.57% [at 15.8 µM]
- activity change, negative = cytotoxicity [2]: 1.49% [at 15.8 µM]

Compound: Fc1ccccc1-c1ccccc1
- Potency [1]: inactive
- Potency [2]: inactive
- outcome [3]: inactive

Compound: CCN1CCCC(OC(=O)C(c2ccccc2)c2ccccc2)C1 (configuration not stated)
- Potency [1]: inactive
- Potency [2]: inactive
- outcome [3]: inactive

Compound: CN(C)N=Nc1ccccc1
- Potency [1]: inactive

Compound: CC(C)(C)CC(C)(C)N
- Potency [1]: 2120 nM (active)
- Potency [2]: inactive

Compound: C=C(C)C(=O)NCCC[N+](C)(C)C
- Potency [1]: inactive

Compound: Cn1cnc2c(=O)[nH]c(N)nc21
- Potency [1]: inactive

Compound: CCn1cc(C(=O)O)c(=O)c2cc(F)c(N3CCN(C)CC3)cc21
- activation [1]: 8.93% [at 15.8 µM]
- activity change, negative = cytotoxicity [2]: 6.61% [at 15.8 µM]
- activity change, negative = cytotoxicity [3]: 1.65% [at 19 µM]

Compound: CCCCc1ccc(N)cc1
- Potency [1]: inactive
- Potency [2]: inactive
- outcome [3]: inactive

Compound: CCc1cc(S(=O)(=O)O)c2cc(C(C)C)cccc1-2
- Potency [1]: inactive
- Potency [2]: inactive

Compound: CC1(C)OC(=O)Nc2ccc(Br)cc21
- Potency [1]: inactive
- Potency [2]: inactive
- outcome [3]: inactive

Compound: C#CC(O)CCCCC (configuration not stated)
- Potency [1]: inactive
- Potency [2]: inactive

Compound: CC/C=C\C#N
- Potency [1]: inactive
- Potency [2]: inactive

Compound: NC(=S)Nc1cccc2ccccc12
- activation [1]: 6.32% [at 6.98 µM]
- activity change, negative = cytotoxicity [2]: -0.564% [at 6.97 µM]
- activity change, negative = cytotoxicity [3]: 3.14% [at 8.39 µM]

Compound: CCC(C)(C)C1CCC(OC)CC1 (configuration not stated)
- Potency [1]: inactive
- Potency [2]: inactive

Compound: COC[C@H](c1ccc(C(F)(F)F)cc1)N1CCN(C2(C)CCN(C(=O)c3c(C)ncnc3C)CC2)C[C@H]1C
- Potency [1]: inactive

Compound: CCOC(=O)[C@H](CCc1ccccc1)N[C@@H](C)C(=O)N1CCC[C@H]1C(=O)O
- Potency [1]: inactive
- Potency [2]: inactive
- outcome [3]: inactive

Compound: CCCCCCCCCCCCCCCCCC(=O)OCCCCCCCCCCCCCC(C)C
- Potency [1]: inactive
- Potency [2]: inactive

Compound: Nc1cc(N)cc(C(=O)O)c1
- Potency [1]: inactive
- Potency [2]: inactive
- outcome [3]: inactive

Compound: C=C(C)C(=O)NCCCN(C)C
- Potency [1]: inactive
- Potency [2]: inactive
- outcome [3]: inactive

Compound: CCCOCC(C)OCC(C)O (configuration not stated)
- Potency [1]: inactive
- Potency [2]: inactive

Compound: OC1OC[C@@H](O)[C@H](O)[C@H]1O (some centres not stated)
- Potency [1]: inactive
- Potency [2]: inactive

Compound: C=CCOCC(O)CS(=O)(=O)O (configuration not stated)
- Potency [1]: inactive
- Potency [2]: inactive

Compound: C/C=C1\C(=O)C[C@H]2[C@@H]3CCC4=CC(=O)CC[C@]4(C)[C@H]3CC[C@]12C
- Potency [1]: inactive
- Potency [2]: inactive
- outcome [3]: inactive

Compound: FC(F)(F)C(F)(F)C(F)(F)C(F)(F)C(F)(F)C(F)(F)C(F)(F)C(F)(F)C(F)(F)C(F)(F)F
- activation [1]: 2.2% [at 6.98 µM]
- activity change, negative = cytotoxicity [2]: 1.03% [at 6.97 µM]

Compound: C=CCn1c(=O)n([C@@H]2O[C@H](CO)[C@@H](O)[C@H]2O)c2nc(N)[nH]c(=O)c21
- Potency [1]: inactive
- Potency [2]: inactive
- outcome [3]: inactive

Compound: CC(C)(O)C(=O)c1ccc(OCCO)cc1
- Potency [1]: inactive
- Potency [2]: inactive
- outcome [3]: inactive

Compound: N#CCN(CC#N)CCN(CC#N)CC#N
- Potency [1]: inactive
- Potency [2]: inactive
- outcome [3]: inactive

Compound: C[N+](C)(C)CC[N+]1(C)Cc2c(Cl)c(Cl)c(Cl)c(Cl)c2C1
- Potency [1]: inactive
- Potency [2]: inactive
- outcome [3]: inactive

Compound: CC(=O)O[C@H](CC(=O)[O-])C[N+](C)(C)C
- Potency [1]: inactive
- Potency [2]: inactive
- outcome [3]: inactive

Compound: Cc1cc(C)c(NC(=O)CN(CC(=O)O)CC(=O)O)c(C)c1Br
- Potency [1]: inactive
- Potency [2]: inactive
- outcome [3]: inactive

Compound: CC(=O)CCc1ccc(O)cc1
- Potency [1]: inactive
- Potency [2]: inactive
- outcome [3]: inactive

Compound: O=[N+]([O-])c1ccc(CCO)cc1
- Potency [1]: inactive
- Potency [2]: inactive
- outcome [3]: inactive

Compound: Cc1cc(C)cc(OCC2CNC(=O)O2)c1 (configuration not stated)
- Potency [1]: inactive
- Potency [2]: inactive
- outcome [3]: inactive

Compound: CCC(C(=O)NC(N)=O)c1ccccc1 (configuration not stated)
- Potency [1]: inactive
- Potency [2]: inactive
- outcome [3]: inactive
